In PubChem BioAssay AID1159580 (chemical genetic matrix, 2015):
The campaign covered roughly 5,500 compounds. About 2,000 (36%) were called active. Inconclusive results (about 18%) are left out. No stated cut-off is given here; in the data, active means normalized growth mostly below about 0.91 (no sharp cut-off); inconclusive means no clear call, values can overlap the other calls; inactive means mostly above about 0.92. The list shows a part of the results.

Experiment: chemical genetic growth profiling, strain panel (AID 1159580);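 further: tested at 20 µM; growth read once vehicle control cultures reached saturation at 30 °C; 1 = growth at the plate median or of vehicle wells; lower values mean less growth of the strain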
Settings: growth OD

Measured: normalized growth

O=C(O)c1cc(=O)c(O)c2c(O)c(O)ccc2c1
inactive: S. cerevisiae deletion strains, locus YJR075W, strain HOC1, hits give low values 1.04 | S. cerevisiae deletion strains, locus YKL009W, strain mrt4, hits give low values 1.04 | S. cerevisiae deletion strains, locus YKL068W, hits give low values 1.01 | S. cerevisiae deletion strains, locus YKL085W, strain MDH1 (second series), hits give low values 1.02 | S. cerevisiae deletion strains, locus YKL085W, strain MDH1, hits give low values 1.02 | S. cerevisiae deletion strains, locus YKL160W, strain elf1, hits give low values 1.02 | S. cerevisiae deletion strains, locus YKL190W, strain CNB1, hits give low values 1 | S. cerevisiae deletion strains, locus YKR001C, strain vps1, hits give low values 1.01 | S. cerevisiae deletion strains, locus YKR026C, strain gcn3, hits give low values 0.965 | S. cerevisiae deletion strains, locus YKR091W, strain srl3, hits give low values 0.998 | S. cerevisiae deletion strains, locus YLL001W, strain dnm1, hits give low values 1 | S. cerevisiae deletion strains, locus YLL026W, hits give low values 0.992 | S. cerevisiae deletion strains, locus YLL041C, strain sdh2, hits give low values 0.993 | S. cerevisiae deletion strains, locus YLR027C, strain aat2, hits give low values 0.998 | S. cerevisiae deletion strains, locus YLR039C, strain RIC1, hits give low values 1.04 | S. cerevisiae deletion strains, locus YLR058C, strain SHM2, hits give low values 1.01 | S. cerevisiae deletion strains, locus YLR102C, strain apc9, hits give low values 1.01 | S. cerevisiae deletion strains, locus YLR113W, strain HOG1, hits give low values 1 | S. cerevisiae deletion strains, locus YLR221C, strain rsa3, hits give low values 1.03 | S. cerevisiae deletion strains, locus YLR258W, strain gsy2, hits give low values 0.993 | S. cerevisiae deletion strains, locus YLR262C, strain YPT6 (second series), hits give low values 0.942 | S. cerevisiae deletion strains, locus YLR262C, strain YPT6, hits give low values 0.971 | S. cerevisiae deletion strains, locus YLR268W, strain sec22, hits give low values 0.987 | S. cerevisiae deletion strains, locus YLR320W, strain mms22, hits give low values 1 | S. cerevisiae deletion strains, locus YLR330W, strain CHS5, hits give low values 1 | S. cerevisiae deletion strains, locus YLR342W, strain FKS1 (second series), hits give low values 1 | S. cerevisiae deletion strains, locus YLR342W, strain FKS1, hits give low values 0.996 | S. cerevisiae deletion strains, locus YLR357W, strain rsc2, hits give low values 0.943 | S. cerevisiae deletion strains, locus YLR370C, strain arc18, hits give low values 0.998 | S. cerevisiae deletion strains, locus YLR371W, strain rom2, hits give low values 1.03 | S. cerevisiae deletion strains, locus YLR384C, strain iki3, hits give low values 1.01 | S. cerevisiae deletion strains, locus YLR418C, strain cdc73, hits give low values 0.946 | S. cerevisiae deletion strains, locus YML016C, strain PPZ1, hits give low values 0.991 | S. cerevisiae deletion strains, locus YML032C, strain rad52, hits give low values 1.05 | S. cerevisiae deletion strains, locus YML120C, strain ndi1, hits give low values 1.01 | S. cerevisiae deletion strains, locus YML124C, strain tub3, hits give low values 1.01 | S. cerevisiae deletion strains, locus YMR058W, strain fet3, hits give low values 0.99 | S. cerevisiae deletion strains, locus YMR078C, strain ctf18, hits give low values 1.03 | S. cerevisiae deletion strains, locus YMR125W, strain sto1, hits give low values 0.987 | S. cerevisiae deletion strains, locus YMR129W, hits give low values 1.01 | S. cerevisiae deletion strains, locus YMR205C, strain PFK2, hits give low values 0.988 | S. cerevisiae deletion strains, locus YMR223W, strain ubp8, hits give low values 1.05 | S. cerevisiae deletion strains, locus YMR231W, strain pep5, hits give low values 0.997 | S. cerevisiae deletion strains, locus YMR263W, strain SAP30, hits give low values 0.999 | S. cerevisiae deletion strains, locus YMR307W, strain GAS1, hits give low values 1.04 | S. cerevisiae deletion strains, locus YNL067W, strain RPL9B, hits give low values 1 | S. cerevisiae deletion strains, locus YNL071W, strain lat1, hits give low values 1 | S. cerevisiae deletion strains, locus YNL128W, strain TEP1, hits give low values 0.972 | S. cerevisiae deletion strains, locus YNL153C, strain GIM3, hits give low values 0.98 | S. cerevisiae deletion strains, locus YNL183C, strain NPR1, hits give low values 0.907 | S. cerevisiae deletion strains, locus YNL209W, strain ssb2, hits give low values 1 | S. cerevisiae deletion strains, locus YNL233W, strain BNI4, hits give low values 0.989 | S. cerevisiae deletion strains, locus YNL248C, strain rpa49, hits give low values 1.04 | S. cerevisiae deletion strains, locus YNL250W, strain rad50, hits give low values 1.01 | S. cerevisiae deletion strains, locus YNL271C, strain bni1, hits give low values 0.999 | S. cerevisiae deletion strains, locus YNL298W, strain CLA4, hits give low values 1.01 | S. cerevisiae deletion strains, locus YNL307C, strain MCK1, hits give low values 1.04 | S. cerevisiae deletion strains, locus YNL322C, strain KRE1 (second series), hits give low values 0.981 | S. cerevisiae deletion strains, locus YNL322C, strain KRE1, hits give low values 1.01 | S. cerevisiae deletion strains, locus YNR049C, strain mso1, hits give low values 0.993 | S. cerevisiae deletion strains, locus YNR052C, strain pop2, hits give low values 1.02 | S. cerevisiae deletion strains, locus YOL006C, strain TOP1, hits give low values 0.984 | S. cerevisiae deletion strains, locus YOL012C, strain htz1 0.622 | S. cerevisiae deletion strains, locus YOL147C, strain pex11, hits give low values 1.01 | S. cerevisiae deletion strains, locus YOR001W, strain rrp6, hits give low values 1 | S. cerevisiae deletion strains, locus YOR061W, strain CKA2, hits give low values 0.995 | S. cerevisiae deletion strains, locus YOR069W, strain VPS5, hits give low values 1 | S. cerevisiae deletion strains, locus YOR070C, strain gyp1, hits give low values 1 | S. cerevisiae deletion strains, locus YOR080W, strain dia2, hits give low values 0.986 | S. cerevisiae deletion strains, locus YOR083W, strain WHI5, hits give low values 1.02 | S. cerevisiae deletion strains, locus YOR106W, strain vam3, hits give low values 1.04 | S. cerevisiae deletion strains, locus YOR136W, strain idh2, hits give low values 1.02 | S. cerevisiae deletion strains, locus YOR144C, strain elg1, hits give low values 1.01 | S. cerevisiae deletion strains, locus YOR184W, strain ser1, hits give low values 1.1 | S. cerevisiae deletion strains, locus YOR231W, strain MKK1, hits give low values 0.987 | S. cerevisiae deletion strains, locus YOR265W, strain rbl2, hits give low values 0.993 | S. cerevisiae deletion strains, locus YOR270C, strain vph1, hits give low values 1.01 | S. cerevisiae deletion strains, locus YOR290C, strain snf2, hits give low values 0.947 | S. cerevisiae deletion strains, locus YOR316C, strain cot1, hits give low values 1.02 | S. cerevisiae deletion strains, locus YPL051W, strain arl3, hits give low values 1 | S. cerevisiae deletion strains, locus YPL055C, strain LGE1, hits give low values 0.964 | S. cerevisiae deletion strains, locus YPL078C, strain atp4, hits give low values 1.02 | S. cerevisiae deletion strains, locus YPL106C, strain sse1, hits give low values 0.964 | S. cerevisiae deletion strains, locus YPL240C, strain hsp82, hits give low values 1 | S. cerevisiae deletion strains, locus YPL241C, strain CIN2, hits give low values 1.01 | S. cerevisiae deletion strains, locus YPL256C, strain CLN2, hits give low values 0.968 | S. cerevisiae deletion strains, locus YPR119W, strain clb2, hits give low values 1.01 | S. cerevisiae deletion strains, locus YPR141C, strain kar3, hits give low values 1.01 | S. cerevisiae deletion strains, locus YPR163C, strain tif3, hits give low values 1.02 | S. cerevisiae deletion strains, locus YPR167C, strain met16, hits give low values 1.01 | S. cerevisiae deletion strains, strain wtn01, hits give low values 0.998 | S. cerevisiae strains, strain wild type, hits give low values 1
